Data from PubChem BioAssay AID1851 (National Center for Advancing Translational Sciences (NCATS), 2009).
About 5,700 (36%) of roughly 16,000 compounds were called active. Roughly 24% stayed inconclusive and do not appear here. Calls come from the whole dose curve; as a rule, active = well fitted curve in the direction sought with a large enough effect; inconclusive = small, poorly fitted or top-dose-only effect, or effect the other way; inactive = no such curve, though single readings can be large or run the other way. The list shows a part of the results.

biological target: Cytochrome P450 1A2 (Homo sapiens) (UniProt P05177); experiment: Cytochrome panel assay with activity outcomes; details: recombinant CYP, pro-luciferin dealkylation, luminescence, p450-cyp1a2; series mostly up to 57.1 µM
% is set by controls: 0 for no effect and ±100 for the full control effect.

Cytochrome P450 1A2 (Homo sapiens), sequence (P05177 whole entry, looked up): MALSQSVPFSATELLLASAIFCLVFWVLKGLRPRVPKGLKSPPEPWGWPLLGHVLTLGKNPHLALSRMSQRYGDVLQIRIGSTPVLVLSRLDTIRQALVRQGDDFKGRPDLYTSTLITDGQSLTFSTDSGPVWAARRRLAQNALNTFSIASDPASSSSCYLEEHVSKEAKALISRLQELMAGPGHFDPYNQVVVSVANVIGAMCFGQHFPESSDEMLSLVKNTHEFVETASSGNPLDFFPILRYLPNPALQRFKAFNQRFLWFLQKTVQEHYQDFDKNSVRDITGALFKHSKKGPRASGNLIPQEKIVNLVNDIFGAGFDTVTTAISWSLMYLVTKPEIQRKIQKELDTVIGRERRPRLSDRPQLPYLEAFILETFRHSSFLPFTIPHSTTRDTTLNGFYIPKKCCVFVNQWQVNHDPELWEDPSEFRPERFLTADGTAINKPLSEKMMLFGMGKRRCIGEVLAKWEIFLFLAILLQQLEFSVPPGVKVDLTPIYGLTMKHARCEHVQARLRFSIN

SMILES	AC50	activity, negative = inhibition
Cc1ccc(/S(C)=N/S(=O)(=O)c2ccc(C)cc2)cc1 (configuration not stated)	inactive	–
CC1(C)CC2(CCO1)OC(=O)CC2C(=O)NCCc1ccccc1 (configuration not stated)	inactive	–
CCOc1ccc(CNC(=O)C2CCC(=O)N2C2CCCC2)cc1OC (configuration not stated)	inactive	–
CC(=O)n1nc(-c2ccco2)nc1N	10 µM (active)	–
CC(=O)OC[C@@H]1O[C@@H](O/N=C2/C[C@@H](O)[C@@H](O)[C@@H]3[C@@H]4C(=O)N([C@@H](C)c5ccccc5)C(=O)[C@H]4CC[C@H]23)[C@H](OC(C)=O)[C@H](OC(C)=O)[C@@H]1OC(C)=O	–	3.02% [at 11.4 µM] (inactive)
Cc1cc(C)n(-c2nc(NCC(C)O)c3c4c(sc3n2)COC(C)(C)C4)n1 (configuration not stated)	8.91 µM (active)	–
CC(=O)Nc1ccc(N2CCCCC2)c(C(=O)Nc2cccc(C)c2)c1	14.1 µM (active)	–
COc1cccc(C2=NOC(C(=O)Nc3ccc(OC)c(OC)c3)C2)c1 (configuration not stated)	10 µM (active)	–
CC(=O)NC1=NN(c2ccccc2)C(=O)C1	inactive	–
COc1ccc(OCCNS(=O)(=O)c2ccc3oc4ccccc4c3c2)cc1	2.82 µM (active)	–
CC(C)c1ccccc1S(=O)c1ccccc1C(C)(C)O (configuration not stated)	–	-10.7% [at 2.29 µM] (inactive)
COc1cc(/C=C2/C(=N)N3C=CSC3=NC2=O)ccc1OCCCOc1c(C)cccc1C	3.55 µM (active)	–
COc1ccc(C(=O)n2c(SC)nc3cc4c(cc32)OCCO4)cc1	3.16 µM (active)	–
O=S(=O)(c1ccc(F)cc1)N1CCCC(CO)C1 (configuration not stated)	inactive	–
C=CCn1c(COc2ccccc2)nnc1SCC(=O)N/N=C/c1ccc(C)cc1	3.55 µM (active)	–
CC1(C)O[C@@H]2O[C@H]([C@@H]3COC(C)(C)O3)[C@H](N)[C@H]2O1	–	8.69% [at 2.29 µM] (inactive)
Clc1cnccn1	inactive	–
C/C(CCN1CCCCc2nc(C)c(C)cc21)=N\OC[C@@H](O)COCc1ccco1	–	-9.9% [at 11.4 µM] (inactive)
Cn1c(=O)c(-c2ccc(Cl)cc2)nc2cnc(N3CCOCC3)nc21	2.51 µM (active)	–

SMILES	AC50	activity, negative = inhibition
CCC1CC2CC(NC(C)=O)C1C2 (configuration not stated)	inactive	–
Clc1ccccc1-c1nccc(NCCN2CCOCC2)n1	2 µM (active)	–
[O-][N+](CCO)(CCO)c1ncnc2nc[nH]c12	–	-5.88% [at 11.4 µM] (inactive)
Cc1ccc(NC(=O)CC2CS(=O)(=O)CC2CC(=O)Nc2ccc(C)c(C)c2)cc1C (configuration not stated)	inactive	–
C[C@@H]1C[C@@H]2[C@H]3CCC4=CC(=O)C=C[C@]4(C)[C@]3(F)[C@@H](O)C[C@]2(C)[C@@]1(O)C(=O)CO	inactive	–
CCOc1cc(CC(=O)N[C@@H](CC(C)C)c2ccccc2N2CCCCC2)ccc1C(=O)O	–	1.45% [at 25.6 µM] (inactive)
CC[C@H]1CC[C@H]2[C@@H]3CC=C4C[C@H](OC(C)=O)[C@@H](N)C[C@@]4(C)[C@H]3CC[C@@]12C	–	-5.9% [at 11.4 µM] (inactive)
COC(=O)[C@@]1(Cc2ccc(F)cc2)[C@H]2c3cc(C(=O)N4CCCC4)n(CCc4c[nH]c5ccccc45)c3C[C@H]2CN1C(=O)c1ccccc1	inactive	–
Cn1c(=O)c2c(-c3cccc(F)c3)c3c(nc2n(C)c1=O)-c1ccccc1C3O (configuration not stated)	inactive	–
CS(=O)(=O)Nc1cccc(-c2cncnc2-n2ccnc2)c1	15.8 µM (active)	–
CCn1c(SCC(=O)c2ccccc2)nnc1-c1cccs1	3.55 µM (active)	–
CC(=O)N(CC(O)CN(C(C)=O)c1c(I)c(C(=O)NC[C@@H](O)CO)c(I)c(C(=O)NC[C@@H](O)CO)c1I)c1c(I)c(C(=O)NC[C@@H](O)CO)c(I)c(C(=O)NC[C@@H](O)CO)c1I	inactive	–
COCCNc1cc(-c2ccccc2C)ncn1	15.8 µM (active)	–
COCc1nnc(NC(=O)CCN2C(=O)c3ccccc3C2=O)s1	inactive	–
O=C(CSCc1ccc(Cl)cc1)Nc1ccc2c(c1)OCCO2	17.8 µM (active)	–
COc1ccc(COC(=O)N/N=C2/C[C@@H](O)[C@@H](O)[C@@H]3[C@@H]4C(=O)N(C(C)(C)C)C(=O)[C@H]4CC[C@@H]23)cc1	–	-55.1% [at 11.4 µM] (inactive)
O=C1NCCN1Cc1ccccc1F	3.55 µM (active)	–
O=c1c(-c2ccc(F)cc2)nc2cnc(N3CCOCC3)nc2n1Cc1cccs1	12.6 µM (active)	–
c1ccc2c(c1)c1ccccc1n2Cn1c2ccccc2c2ccccc21	0.251 µM (active)	–

SMILES	AC50	activity, negative = inhibition
c1ccc(-c2nc3ccccc3o2)nc1	0.501 µM (active)	–
NC(=O)C1=CN([C@@H]2O[C@@H](COP(=O)(O)OP(=O)(O)OC[C@@H]3O[C@H](n4cnc5c(N)ncnc54)[C@@H](OP(=O)(O)O)[C@@H]3O)[C@H](O)[C@@H]2O)C=CC1	inactive	–
Fc1ccc(C(OCCCc2cnc[nH]2)c2ccc(F)cc2)cc1	0.1 µM (active)	–
O=c1c2cc(Br)ccc2[nH]c(=S)n1Cc1cccnc1	0.251 µM (active)	–
CCc1cccc(C)c1NC(=O)CSc1nc2ccc(N3C(=O)c4ccccc4C3=O)cc2s1	inactive	–
Cc1ccc(C)c(N(CC(=O)NC2CCCC2)C(=O)c2cc3cc4cccc(C)c4nc3s2)c1	inactive	–
CCN(CC)C(=O)CSc1nnc(C2CCCCC2)o1	inactive	–
CCN1/C(=C/c2ccc3cccc(C)c3[n+]2CC)Sc2ccccc21	14.1 µM (active)	–
OC(CCCN1CCCCC1)(c1ccccc1)c1ccccc1	inactive	–
Cc1ccccc1C(C(=O)NCc1ccccc1)N(Cc1ccco1)C(=O)c1ccccn1 (configuration not stated)	inactive	–
C=CCn1c(SC(C)C(=O)NCc2ccc3c(c2)OCO3)nc2scc(-c3ccccc3)c2c1=O (configuration not stated)	10 µM (active)	–
COc1cccc(=O)c2c(C)n(-c3cc(C)cc(C)c3)c(C)c12	10 µM (active)	–
CCN(CC)C(=O)N1CCN(C)CC1	–	-5.59% [at 25.6 µM] (inactive)
Cn1c(=O)c(-c2ccc(F)cc2)nc2cnc(N3CCOCC3)nc21	2.51 µM (active)	–
CC(=O)Nc1nc(NC(C)=O)c2[nH]c(CO)nc2n1	–	-14.4% [at 11.4 µM] (inactive)
O=C(CSc1ccccc1)Nc1ccc(N2CCN(c3ccccc3)CC2)c(F)c1	inactive	–
O=C1CCC(c2ccccc2)=NN1c1nc2ccccc2s1	0.398 µM (active)	–
O=C1CC(c2ccc(F)cc2)Cc2nc(NCC3CCCO3)ncc21 (configuration not stated)	22.4 µM (active)	–
O=C(O)c1cc(=O)c2c(OCC(O)COc3cccc4oc(C(=O)O)cc(=O)c34)cccc2o1	inactive	–
